# Assays:
# Experiment in all cases: DAPPL (digital affinity profiling via proximity ligation, sequencing); 10 mM Tris-HCl pH 7.5, 50 mM NaCl, 1 mM DTT, 4% glycerol, room temperature, 30 min; GST-TFs on glutathione beads, 16-mer random dsDNA library, 0.1% formaldehyde crosslink after washing; high values mean tight binding
# FEV = target: T1, FEV (Homo sapiens, UniProt Q99581 1-238); details: protein: recombinant; tags: N-terminal GST; dsDNA, one strand shown
# T1 sequence: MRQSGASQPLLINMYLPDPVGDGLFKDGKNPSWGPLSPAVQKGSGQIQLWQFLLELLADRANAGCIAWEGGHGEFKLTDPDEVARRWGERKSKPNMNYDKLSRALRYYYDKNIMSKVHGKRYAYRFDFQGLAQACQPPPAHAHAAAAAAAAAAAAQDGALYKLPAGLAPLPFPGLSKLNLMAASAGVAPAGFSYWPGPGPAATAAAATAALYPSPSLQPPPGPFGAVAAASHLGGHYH
# How it was run: (§1)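 Beads coated with glutathione captured GST-fused human transcription factors that had been expressed in yeast, and the factors were then given DNA barcodes and pooled with a tag-only sample. The pools were incubated with 200 nmole of a random double-stranded 16-mer DNA library in Tris/NaCl/DTT/glycerol buffer for 30 min at room temperature, washed, crosslinked with 0.1% formaldehyde and proximity-ligated with BsaI/T4 ligase at 37 °C for 1 h. PCR amplification and Illumina NextSeq500 sequencing came last. Binding signal is each hexamer's read frequency for a factor divided by its frequency for the tag-only sample.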
# ETV5 = ETV5 (Homo sapiens, UniProt P41161 1-510); details: protein: recombinant; tags: N-terminal GST; dsDNA, one strand shown
# How it was run: as §1
# HSF1 = HSF1 (Homo sapiens, UniProt Q00613 1-529); details: protein: recombinant; tags: N-terminal GST; chain copies: 3; dsDNA, one strand shown
# How it was run: as §1
# SPIC = target: T2, SPIC (Homo sapiens, UniProt Q8N5J4 1-248); details: protein: recombinant; tags: N-terminal GST; dsDNA, one strand shown
# T2 sequence: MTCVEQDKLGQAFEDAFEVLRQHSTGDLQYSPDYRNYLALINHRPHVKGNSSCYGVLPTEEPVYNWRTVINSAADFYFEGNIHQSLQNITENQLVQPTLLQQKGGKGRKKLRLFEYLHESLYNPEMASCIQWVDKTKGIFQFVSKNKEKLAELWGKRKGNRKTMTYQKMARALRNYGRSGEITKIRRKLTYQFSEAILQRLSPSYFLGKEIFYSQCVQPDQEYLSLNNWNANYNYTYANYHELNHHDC
# How it was run: as §1
# ELF4 = ELF4 (Homo sapiens, UniProt Q99607 1-663); details: protein: recombinant; tags: N-terminal GST; dsDNA, one strand shown
# How it was run: as §1
# ELK4 = target: T3, ELK4 (Homo sapiens, UniProt P28324-2 1-405); details: protein: recombinant; tags: N-terminal GST; dsDNA, one strand shown
# T3 sequence: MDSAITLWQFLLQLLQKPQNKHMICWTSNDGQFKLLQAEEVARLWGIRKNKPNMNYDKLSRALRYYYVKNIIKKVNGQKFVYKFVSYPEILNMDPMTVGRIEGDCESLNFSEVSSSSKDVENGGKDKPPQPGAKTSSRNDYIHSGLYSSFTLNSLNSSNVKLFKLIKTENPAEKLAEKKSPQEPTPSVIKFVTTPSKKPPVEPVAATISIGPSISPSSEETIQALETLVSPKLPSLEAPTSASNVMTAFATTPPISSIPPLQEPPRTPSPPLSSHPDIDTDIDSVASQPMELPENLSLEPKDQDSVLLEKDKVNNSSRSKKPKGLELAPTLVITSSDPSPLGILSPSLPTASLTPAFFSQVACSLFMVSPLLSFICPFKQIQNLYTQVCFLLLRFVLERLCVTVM
# How it was run: as §1
# ETV2 = target: T4, ETV2 (Homo sapiens, UniProt O00321 1-342); details: protein: recombinant; tags: N-terminal GST; dsDNA, one strand shown
# T4 sequence: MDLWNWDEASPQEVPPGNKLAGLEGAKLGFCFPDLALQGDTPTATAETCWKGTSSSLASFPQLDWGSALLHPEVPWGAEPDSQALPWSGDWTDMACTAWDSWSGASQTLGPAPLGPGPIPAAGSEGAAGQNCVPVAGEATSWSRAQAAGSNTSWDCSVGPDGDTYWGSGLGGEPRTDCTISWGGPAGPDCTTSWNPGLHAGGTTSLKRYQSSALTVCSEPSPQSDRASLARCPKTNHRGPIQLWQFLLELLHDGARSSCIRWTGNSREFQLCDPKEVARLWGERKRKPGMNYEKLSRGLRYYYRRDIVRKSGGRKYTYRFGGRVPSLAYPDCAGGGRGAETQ
# How it was run: as §1
# ELF3 = target: T5, ELF3 (Homo sapiens, UniProt P78545 1-371); details: protein: recombinant; tags: N-terminal GST; dsDNA, one strand shown
# T5 sequence: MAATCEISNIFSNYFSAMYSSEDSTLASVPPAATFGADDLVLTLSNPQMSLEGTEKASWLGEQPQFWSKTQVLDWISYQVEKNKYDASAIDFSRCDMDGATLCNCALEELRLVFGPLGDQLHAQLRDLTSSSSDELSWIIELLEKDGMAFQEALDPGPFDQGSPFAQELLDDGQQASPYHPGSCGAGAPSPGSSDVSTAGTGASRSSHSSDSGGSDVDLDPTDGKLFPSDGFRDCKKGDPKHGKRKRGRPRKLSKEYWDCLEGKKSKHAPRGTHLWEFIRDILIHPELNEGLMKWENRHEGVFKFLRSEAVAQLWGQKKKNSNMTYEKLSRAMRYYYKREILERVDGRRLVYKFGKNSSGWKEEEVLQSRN
# How it was run: as §1
# CRX = CRX (Homo sapiens, UniProt O43186 1-299); details: protein: recombinant; tags: N-terminal GST; dsDNA, one strand shown
# How it was run: as §1
# ETV1 = ETV1 (Homo sapiens, UniProt P50549 1-477); details: protein: recombinant; tags: N-terminal GST; dsDNA, one strand shown
# How it was run: as §1
# ERF = target: T6, ERF (Homo sapiens, UniProt P50548 1-548); details: protein: recombinant; tags: N-terminal GST; dsDNA, one strand shown
# T6 sequence: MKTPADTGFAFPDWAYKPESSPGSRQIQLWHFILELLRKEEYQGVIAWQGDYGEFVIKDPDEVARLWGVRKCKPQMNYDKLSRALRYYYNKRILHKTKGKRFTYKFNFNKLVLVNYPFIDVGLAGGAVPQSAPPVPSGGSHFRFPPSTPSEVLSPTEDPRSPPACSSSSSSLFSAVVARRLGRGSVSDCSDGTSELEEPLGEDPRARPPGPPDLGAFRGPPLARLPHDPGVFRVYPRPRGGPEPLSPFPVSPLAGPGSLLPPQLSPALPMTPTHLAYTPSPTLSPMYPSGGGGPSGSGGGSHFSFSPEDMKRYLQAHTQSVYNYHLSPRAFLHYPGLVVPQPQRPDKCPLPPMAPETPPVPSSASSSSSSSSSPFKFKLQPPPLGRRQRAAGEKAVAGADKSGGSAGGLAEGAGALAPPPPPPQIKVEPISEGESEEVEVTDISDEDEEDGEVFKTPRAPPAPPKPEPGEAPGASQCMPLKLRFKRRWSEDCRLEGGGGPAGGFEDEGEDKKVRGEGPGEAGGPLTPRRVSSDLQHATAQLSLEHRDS
# How it was run: as §1
# ETV3L = target: T7, ETV3L (Homo sapiens, UniProt Q6ZN32 1-361); details: protein: recombinant; tags: N-terminal GST; dsDNA, one strand shown
# T7 sequence: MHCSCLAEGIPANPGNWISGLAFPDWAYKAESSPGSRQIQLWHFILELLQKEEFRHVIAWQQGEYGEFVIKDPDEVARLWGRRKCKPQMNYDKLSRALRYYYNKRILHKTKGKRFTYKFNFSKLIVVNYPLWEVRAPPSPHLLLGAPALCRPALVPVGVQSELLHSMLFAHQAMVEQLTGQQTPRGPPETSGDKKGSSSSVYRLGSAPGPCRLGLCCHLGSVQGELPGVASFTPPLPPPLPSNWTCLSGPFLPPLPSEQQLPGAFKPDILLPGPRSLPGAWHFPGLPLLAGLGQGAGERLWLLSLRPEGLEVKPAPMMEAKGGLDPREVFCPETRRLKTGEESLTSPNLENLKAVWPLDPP
# How it was run: as §1
# ETS2 = target: T8, ETS2 (Homo sapiens, UniProt P15036 1-469); details: protein: recombinant; tags: N-terminal GST; dsDNA, one strand shown
# T8 sequence: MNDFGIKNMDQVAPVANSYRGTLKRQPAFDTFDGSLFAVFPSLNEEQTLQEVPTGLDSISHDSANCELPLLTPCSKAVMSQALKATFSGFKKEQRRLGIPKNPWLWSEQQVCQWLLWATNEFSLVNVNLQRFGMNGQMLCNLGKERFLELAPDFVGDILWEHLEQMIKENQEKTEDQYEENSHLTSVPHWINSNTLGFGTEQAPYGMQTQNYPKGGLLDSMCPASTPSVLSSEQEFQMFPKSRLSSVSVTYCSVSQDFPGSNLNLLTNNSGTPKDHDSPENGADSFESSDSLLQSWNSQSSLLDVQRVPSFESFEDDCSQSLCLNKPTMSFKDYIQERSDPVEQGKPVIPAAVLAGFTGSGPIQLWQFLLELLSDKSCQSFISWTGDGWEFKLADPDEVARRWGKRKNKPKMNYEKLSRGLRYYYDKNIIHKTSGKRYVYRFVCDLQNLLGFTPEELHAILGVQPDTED
# How it was run: as §1
# SPDEF = target: T9, SPDEF (Homo sapiens, UniProt O95238 1-335); details: protein: recombinant; tags: N-terminal GST; dsDNA, one strand shown
# T9 sequence: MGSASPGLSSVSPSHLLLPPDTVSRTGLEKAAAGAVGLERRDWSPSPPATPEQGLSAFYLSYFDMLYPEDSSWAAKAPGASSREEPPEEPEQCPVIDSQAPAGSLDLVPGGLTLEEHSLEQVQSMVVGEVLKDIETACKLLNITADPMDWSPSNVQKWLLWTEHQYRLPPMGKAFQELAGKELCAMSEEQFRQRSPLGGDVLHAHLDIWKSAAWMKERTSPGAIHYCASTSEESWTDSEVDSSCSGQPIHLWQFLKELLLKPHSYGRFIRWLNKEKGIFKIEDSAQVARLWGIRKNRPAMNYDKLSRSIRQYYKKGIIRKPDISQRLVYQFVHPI
# How it was run: as §1
# ETV7 = target: T10, ETV7 (Homo sapiens, UniProt Q9Y603 1-341); details: protein: recombinant; tags: N-terminal GST; dsDNA, one strand shown
# T10 sequence: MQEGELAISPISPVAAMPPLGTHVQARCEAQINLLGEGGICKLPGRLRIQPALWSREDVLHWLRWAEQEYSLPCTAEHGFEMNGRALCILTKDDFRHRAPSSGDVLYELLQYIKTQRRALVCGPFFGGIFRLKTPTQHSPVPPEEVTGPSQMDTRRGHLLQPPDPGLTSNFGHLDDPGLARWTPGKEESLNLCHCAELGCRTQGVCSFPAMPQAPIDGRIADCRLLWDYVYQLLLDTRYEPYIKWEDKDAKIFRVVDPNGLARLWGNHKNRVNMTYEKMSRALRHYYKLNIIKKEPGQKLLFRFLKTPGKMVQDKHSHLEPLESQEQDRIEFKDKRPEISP
# How it was run: as §1
# ELF5 = target: T11, ELF5 (Homo sapiens, UniProt Q9UKW6-2 1-255); details: protein: recombinant; tags: N-terminal GST; dsDNA, one strand shown
# T11 sequence: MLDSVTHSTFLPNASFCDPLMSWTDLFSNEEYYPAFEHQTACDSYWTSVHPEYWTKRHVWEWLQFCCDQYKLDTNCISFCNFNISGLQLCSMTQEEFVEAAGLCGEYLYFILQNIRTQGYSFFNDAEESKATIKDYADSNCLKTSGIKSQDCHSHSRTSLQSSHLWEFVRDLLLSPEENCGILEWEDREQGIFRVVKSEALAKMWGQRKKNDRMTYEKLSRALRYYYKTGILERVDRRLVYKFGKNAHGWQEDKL
# How it was run: as §1
# ETV3 = target: T12, ETV3 (Homo sapiens, UniProt P41162-2 1-143); details: protein: recombinant; tags: N-terminal GST; dsDNA, one strand shown
# T12 sequence: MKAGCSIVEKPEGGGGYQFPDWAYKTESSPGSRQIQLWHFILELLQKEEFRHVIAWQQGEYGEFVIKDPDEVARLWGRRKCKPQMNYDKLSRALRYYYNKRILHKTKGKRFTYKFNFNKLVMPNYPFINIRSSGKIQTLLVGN
# How it was run: as §1
# ETV6 = ETV6 (Homo sapiens, UniProt P41212 1-452); details: protein: recombinant; tags: N-terminal GST; dsDNA, one strand shown
# How it was run: as §1
# Chain of ETV1 (P50549 whole entry): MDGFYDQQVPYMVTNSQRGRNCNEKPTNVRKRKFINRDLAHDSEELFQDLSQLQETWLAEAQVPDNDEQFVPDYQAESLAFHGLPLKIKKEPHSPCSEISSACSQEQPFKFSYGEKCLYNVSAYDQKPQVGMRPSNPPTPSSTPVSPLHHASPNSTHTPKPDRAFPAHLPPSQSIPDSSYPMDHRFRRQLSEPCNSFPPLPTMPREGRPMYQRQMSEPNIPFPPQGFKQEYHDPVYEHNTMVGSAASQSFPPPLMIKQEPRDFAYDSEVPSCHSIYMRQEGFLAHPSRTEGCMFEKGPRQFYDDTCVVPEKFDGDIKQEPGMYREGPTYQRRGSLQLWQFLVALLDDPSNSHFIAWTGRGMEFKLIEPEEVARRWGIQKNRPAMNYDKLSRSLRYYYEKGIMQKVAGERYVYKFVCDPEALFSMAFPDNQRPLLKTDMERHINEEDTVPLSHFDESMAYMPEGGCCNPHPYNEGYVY
# Chain of ETV5 (P41161 whole entry): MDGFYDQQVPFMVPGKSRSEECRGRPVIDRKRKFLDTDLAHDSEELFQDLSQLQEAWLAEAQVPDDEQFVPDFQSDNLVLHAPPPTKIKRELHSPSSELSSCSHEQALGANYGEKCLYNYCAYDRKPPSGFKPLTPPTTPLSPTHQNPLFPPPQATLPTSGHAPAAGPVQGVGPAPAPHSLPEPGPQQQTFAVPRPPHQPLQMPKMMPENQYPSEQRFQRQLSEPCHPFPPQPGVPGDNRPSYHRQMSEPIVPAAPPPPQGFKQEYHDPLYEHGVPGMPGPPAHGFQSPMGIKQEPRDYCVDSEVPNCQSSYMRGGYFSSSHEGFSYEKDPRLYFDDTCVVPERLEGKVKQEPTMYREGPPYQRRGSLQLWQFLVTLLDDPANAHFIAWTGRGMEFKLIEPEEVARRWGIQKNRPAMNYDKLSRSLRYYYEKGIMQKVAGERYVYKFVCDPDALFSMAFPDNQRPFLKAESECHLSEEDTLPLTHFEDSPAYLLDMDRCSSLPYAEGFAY
# Chain of ELF4 (Q99607 whole entry): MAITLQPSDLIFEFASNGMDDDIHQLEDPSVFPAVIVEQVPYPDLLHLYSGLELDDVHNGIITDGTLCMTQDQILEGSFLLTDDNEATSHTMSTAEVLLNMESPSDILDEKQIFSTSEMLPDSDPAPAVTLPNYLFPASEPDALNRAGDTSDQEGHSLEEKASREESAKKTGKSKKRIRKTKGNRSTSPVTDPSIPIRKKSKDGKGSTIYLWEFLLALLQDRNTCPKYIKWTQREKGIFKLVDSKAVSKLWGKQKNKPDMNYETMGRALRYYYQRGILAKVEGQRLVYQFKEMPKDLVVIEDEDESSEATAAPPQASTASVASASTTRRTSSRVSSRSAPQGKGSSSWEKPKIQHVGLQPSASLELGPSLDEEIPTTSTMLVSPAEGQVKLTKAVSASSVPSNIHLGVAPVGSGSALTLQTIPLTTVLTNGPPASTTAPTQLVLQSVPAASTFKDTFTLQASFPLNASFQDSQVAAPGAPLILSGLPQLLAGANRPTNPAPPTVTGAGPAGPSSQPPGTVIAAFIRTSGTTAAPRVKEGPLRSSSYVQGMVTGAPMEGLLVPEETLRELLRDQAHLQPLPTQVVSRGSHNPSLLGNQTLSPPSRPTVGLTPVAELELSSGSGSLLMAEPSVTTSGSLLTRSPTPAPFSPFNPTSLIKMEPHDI
# Chain of HSF1 (Q00613 whole entry): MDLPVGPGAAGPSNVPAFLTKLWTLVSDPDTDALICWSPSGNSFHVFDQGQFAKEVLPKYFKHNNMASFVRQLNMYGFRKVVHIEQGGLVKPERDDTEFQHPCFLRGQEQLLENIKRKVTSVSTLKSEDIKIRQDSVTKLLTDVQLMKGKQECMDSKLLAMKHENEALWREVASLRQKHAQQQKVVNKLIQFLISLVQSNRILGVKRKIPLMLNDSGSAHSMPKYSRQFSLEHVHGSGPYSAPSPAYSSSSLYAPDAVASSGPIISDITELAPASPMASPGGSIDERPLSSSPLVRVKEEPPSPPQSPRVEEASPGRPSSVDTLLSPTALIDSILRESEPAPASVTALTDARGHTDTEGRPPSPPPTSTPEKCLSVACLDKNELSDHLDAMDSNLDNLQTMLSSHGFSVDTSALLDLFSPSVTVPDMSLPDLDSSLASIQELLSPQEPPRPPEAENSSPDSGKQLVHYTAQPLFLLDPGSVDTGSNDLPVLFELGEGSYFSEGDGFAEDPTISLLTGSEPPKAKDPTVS
# Chain of ETV6 (P41212 whole entry): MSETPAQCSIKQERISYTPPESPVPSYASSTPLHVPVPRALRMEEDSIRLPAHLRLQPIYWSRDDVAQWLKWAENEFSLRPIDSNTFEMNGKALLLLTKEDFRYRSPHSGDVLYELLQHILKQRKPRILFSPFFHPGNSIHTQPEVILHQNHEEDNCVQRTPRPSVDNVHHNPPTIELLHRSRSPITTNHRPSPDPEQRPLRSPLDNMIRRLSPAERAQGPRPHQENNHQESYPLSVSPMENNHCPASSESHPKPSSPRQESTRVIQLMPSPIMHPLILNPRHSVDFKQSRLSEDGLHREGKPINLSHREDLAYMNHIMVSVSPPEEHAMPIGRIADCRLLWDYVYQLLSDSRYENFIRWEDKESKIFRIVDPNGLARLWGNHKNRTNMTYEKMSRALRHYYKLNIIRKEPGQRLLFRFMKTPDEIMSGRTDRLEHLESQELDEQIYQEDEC
# Chain of CRX (O43186 whole entry): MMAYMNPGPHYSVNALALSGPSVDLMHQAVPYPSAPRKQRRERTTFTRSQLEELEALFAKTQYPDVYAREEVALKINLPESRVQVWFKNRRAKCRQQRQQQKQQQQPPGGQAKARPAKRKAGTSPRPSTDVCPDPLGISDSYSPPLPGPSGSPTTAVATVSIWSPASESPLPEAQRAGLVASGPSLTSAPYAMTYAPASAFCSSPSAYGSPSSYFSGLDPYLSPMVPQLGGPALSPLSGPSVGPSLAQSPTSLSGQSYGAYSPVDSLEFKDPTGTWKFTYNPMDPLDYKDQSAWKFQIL
sequence,measurement,setting,value
ACGGAT,binding signal,FEV,"1.54 fold enrichment (6-mer frequency, TF over GST control)"
same,binding signal,ETV5,"1.32 fold enrichment (6-mer frequency, TF over GST control)"
same,binding signal,HSF1,"1.18 fold enrichment (6-mer frequency, TF over GST control)"
same,binding signal,SPIC,"1.38 fold enrichment (6-mer frequency, TF over GST control)"
same,binding signal,ELF4,"1.19 fold enrichment (6-mer frequency, TF over GST control)"
same,binding signal,ELK4,"1.12 fold enrichment (6-mer frequency, TF over GST control)"
same,binding signal,ETV2,"1.2 fold enrichment (6-mer frequency, TF over GST control)"
same,binding signal,ELF3,"1.3 fold enrichment (6-mer frequency, TF over GST control)"
same,binding signal,CRX,"1.61 fold enrichment (6-mer frequency, TF over GST control)"
same,binding signal,ETV1,"1.23 fold enrichment (6-mer frequency, TF over GST control)"
same,binding signal,ERF,"1.11 fold enrichment (6-mer frequency, TF over GST control)"
same,binding signal,ETV3L,"1.23 fold enrichment (6-mer frequency, TF over GST control)"
same,binding signal,ETS2,"1.3 fold enrichment (6-mer frequency, TF over GST control)"
same,binding signal,SPDEF,"1.94 fold enrichment (6-mer frequency, TF over GST control)"
same,binding signal,ETV7,"1.13 fold enrichment (6-mer frequency, TF over GST control)"
same,binding signal,ELF5,"1.34 fold enrichment (6-mer frequency, TF over GST control)"
same,binding signal,ETV3,"1.3 fold enrichment (6-mer frequency, TF over GST control)"
same,binding signal,ETV6,"1.22 fold enrichment (6-mer frequency, TF over GST control)"

# Reference: article PMC7862700, “An all-to-all approach to the identification of sequence-specific readers for epigenetic DNA modifications on cytosine”
